FEN1 inh – blocks human flap endonuclease 1; AID 588795; Potency, µM (highest dose often 114 µM), without a hit: at the highest dose activity change, negative = inhibition, most hits filed as inhibitors; Recombinant FEN1 flap cleavage, fluorescence, 15 min; hit rate 0.35% among 390,000; P39748; also: potency is read from the fitted curve at half-maximal effect; % is scaled to controls: 0 for no effect and ±100 for the full control effect; nearly all actives have a fitted effect of over 65% in size
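Concentration–response screening of FEN1 (10 nM): 15 min compound preincubation at room temperature, reaction started with 50 nM substrate and read at 0 and 15 min. Corrected, normalized data were fitted by a four-parameter Hill equation.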
Pol beta inh – blocks human DNA polymerase beta activity; Pol beta primer extension/strand displacement, fluorescence kinetic; Potency, µM (top dose mostly 114 µM), for inactives: top-dose activity change, negative = inhibition, most hits filed as inhibitors; hit rate 1.3% among 340,000; also: potency is read from the fitted curve at half-maximal effect; % is scaled to controls: 0 for no effect and ±100 for the full control effect
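Homogeneous kinetic assay of primer extension and strand displacement by 10 nM Pol beta, preincubated 15 min at room temperature with compound before 50 nM substrate (final) was added. Read at 0 and 10 min; four-parameter Hill fit.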
POLH inh – DNA polymerase eta (human) inhibition; Q9Y253; recombinant Pol eta, fluorescent DNA replication assay; Potency, µM (titrated, usually from 114 µM), inactives show at the top dose activity change, negative = inhibition, usual class: inhibitors; hit rate 1.2% among 390,000; also: potency is read from the fitted curve at half-maximal effect; % is scaled to controls: 0 for no effect and ±100 for the full control effect
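Fluorescent replication assay: 50 nM final substrate added after a 15 min room-temperature compound preincubation with 10 nM enzyme. Signal taken at 0 min and again at 10 min.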
POLI inh – blocks human DNA polymerase iota activity | Q9UNA4 | Potency, µM (series often up to 115 µM), without a hit: at the highest dose activity, negative = inhibition, usual class: inhibitors | AID 588590 | Pol iota fluorescent replication assay, 10 min | hit rate 1% among 390,000; also: potency is read from the fitted curve at half-maximal effect
Target sequence (Q9UNA4 whole entry, looked up): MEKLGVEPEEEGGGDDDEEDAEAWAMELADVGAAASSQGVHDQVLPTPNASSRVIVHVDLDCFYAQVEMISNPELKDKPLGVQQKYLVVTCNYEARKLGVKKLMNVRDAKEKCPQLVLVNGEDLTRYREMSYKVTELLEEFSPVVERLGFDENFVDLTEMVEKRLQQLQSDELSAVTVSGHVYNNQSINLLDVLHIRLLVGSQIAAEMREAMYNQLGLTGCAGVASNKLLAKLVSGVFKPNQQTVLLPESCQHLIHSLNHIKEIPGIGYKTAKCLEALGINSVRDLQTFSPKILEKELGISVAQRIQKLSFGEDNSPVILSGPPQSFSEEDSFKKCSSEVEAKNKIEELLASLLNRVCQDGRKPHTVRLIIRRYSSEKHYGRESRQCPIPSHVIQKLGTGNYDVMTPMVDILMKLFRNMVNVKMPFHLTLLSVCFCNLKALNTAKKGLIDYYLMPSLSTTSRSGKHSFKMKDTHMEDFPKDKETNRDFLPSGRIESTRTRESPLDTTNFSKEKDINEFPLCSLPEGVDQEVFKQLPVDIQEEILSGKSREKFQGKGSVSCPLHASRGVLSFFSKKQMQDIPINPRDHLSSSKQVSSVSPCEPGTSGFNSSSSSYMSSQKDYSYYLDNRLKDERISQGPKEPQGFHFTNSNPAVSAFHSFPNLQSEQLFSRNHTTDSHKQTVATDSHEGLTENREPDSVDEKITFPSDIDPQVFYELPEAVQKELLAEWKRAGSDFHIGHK
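Pol iota at 10 nM preincubated 15 min with compounds at room temperature; reaction started with fluorescent substrate, 50 nM final. Fluorescence read kinetically at 0 and 10 min; buffer-only wells as negative control.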
POLK inh – inhibitors of human DNA polymerase kappa. Potency, µM (titrated, usually from 107 µM), for inactives: at the highest dose activity, negative = inhibition, most hits filed as inhibitors. Q9UBT6. purified Pol kappa, fluorescent DNA synthesis assay, 10 min. hit rate 0.53% among 400,000; also: potency is read from the fitted curve at half-maximal effect; % is scaled to controls: 0 for no effect and ±100 for the full control effect
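10 nM Pol kappa preincubated 15 min at room temperature with compounds, then reaction started with substrate at 50 nM final. Fluorescence read kinetically at 0 and 10 min; buffer-only wells served as negative control.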
PI5P4Ka inh – PI5P4K alpha (human) kinase inhibition; PI5P4Kalpha enzyme, ADP-Glo luminescence, 60 min; active compounds read low; AID 652105; hit rate 1.2% among 330,000; P48426; max response, %; active = max response of -50% or lower; inconclusive = between -30% and -50%; inactive = -30% or higher; also: value at the top dose of about 77 µM; % is scaled to controls: 0 for no effect and ±100 for the full control effect
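Enzyme plus substrate dispensed, test compounds pinned in, then ATP (5 microM final) added. After 60 min at RT, ADP-Glo reagent 1 for 45 min and reagent 2 for 30 min preceded luminescence imaging.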
Starred values were filed as active, the others as inactive; u = inconclusive; x = not tested or not shown; [ ] = remark or other dose. Most compounds without a hit are left out; they make up all but 2.8% or so of the library. Unless noted, calls follow the shape of the dose curve; as a rule, active = well fitted curve in the direction sought with a large enough effect; inconclusive = small, poorly fitted or top-dose-only effect, or another doubt; inactive = no such curve, though single readings can be large; an effect the other way counts as inactive or inconclusive.

SMILES | FEN1 inh | Pol beta inh | POLH inh | POLI inh | POLK inh | PI5P4Ka inh
CNS(=O)(=O)c1cccc(C(=O)OCC(=O)Nc2ccc3ccccc3c2)c1 | -3% | x | -8% | -9% | -27% | -4
CN(C)c1ccc(Cc2cc3c(O)ccc(O)c3cc(Cc3ccc(N(C)C)cc3)c2=O)cc1 | 40µM* | x | 2.2µM* | 3.2µM* | 7.9µM* | -84*
N#Cc1c(NC(=O)C2CCCO2)sc2c1CCCCCC2 (centres undefined) | -13% | -8% | -8% | 12% | -12% | -14
Cc1ccc(N2CC(C(=O)Nc3ccc(S(=O)(=O)Nc4nccs4)cc3)CC2=O)cc1C (centres undefined) | 1% | 23% | -5% | 22% | -17% | -3
Cc1nc2cc(NC(=O)NCCC3=CCCCC3)ccc2o1 | 1% | 7% | 5% | 89µM* | 7% | x
COc1ccc(C[C@@H]2C(=O)N[C@H](C)C(=O)N(C)[C@@H]3Cc4ccc(cc4)Oc4cc(ccc4O)C[C@H](C(=O)N[C@@H](C)C(=O)N[C@H](C)C(=O)N2C)N(C)C3=O)cc1 | 7% | x | x | 7% | -15% | x
COc1ccc(NC(=O)CSc2nc(-c3ccco3)nc3cc(=O)[nH]n23)cc1 | -3% | 25µM* | u | 79µM* | u | x
CSCCC(NS(=O)(=O)c1ccccc1F)C(=O)NCc1ccncc1 (centres undefined) | 0% | x | -8% | 8% | -1% | 6
COc1cccc(CC(=O)OCC(=O)NC(Cc2ccccc2)C(C)=O)c1 (centres undefined) | 7% | x | -12% | 14% | -4% | -10
N#Cc1c(-c2ccccc2)cc(-c2ccccc2)nc1SCC(=O)NCC(=O)O | -11% | 50µM* | -9% | 6% | -5% | 2
CCC1(CC)C(=O)C2=C3C1[C@H](C(=O)OC)CC(C(=O)OC)C[C@H]3[C@H]1C(=O)N(C)C(=O)[C@H]1[C@H]2C (some centres undefined) | -1% | x | x | -7% | -6% | x
CCOc1ccc(/C=C/C(=O)Nc2ccc3nc(N(CC)CC)cc(C)c3c2)cc1OC | -8% | -4% | -19% | 5% | -9% | x
CC(=O)c1ccccc1OCC(O)CN1CCN(CCN2C(=O)c3cccc4cccc(c34)C2=O)CC1 (centres undefined) | u | 40µM* | -1% | 23% | -15% | 3
COc1ccc(CN2CCC(Oc3cc(C(=O)NC4CC4)ccc3OC)CC2)c(O)c1 | -12% | 3% | -5% | 79µM* | u | 7
CCC(CO)NC(=O)C(=O)Nc1c2c(nn1-c1ccc(F)cc1)CSC2 (centres undefined) | -6% | 24% | -8% | 89µM* | -10%[60.1 µM] | x
CC(C)(C)C(C(=O)n1cccc1C#N)c1ccccc1 (centres undefined) | -19% | x | u | 17% | -23% | 3
O=C(Cc1ccccc1)Nc1cccc([N+](=O)[O-])c1 | -2% | -8% | 9% | -4% | 0%[60.1 µM] | 0
Cc1ccc(C(=O)OCc2nnc(-c3ccccc3)o2)s1 | -3% | x | -8% | 51% | 3% | 0
CCOC(=O)C1=C(CSc2nc3c(cc2C#N)CN(C)CC3)OC(N)=C(C#N)C1c1ccncc1 (centres undefined) | -13% | u | u | 32µM* | u | -10
COc1ccc(NC(=O)/C(Cl)=C(/Cl)S(=O)(=O)Cc2ccc(C)cc2)cn1 | -20% | -1% | 14µM* | u | -6% | -7
C#CCOCCOCCOCCNc1nc(N2CCN(C(=O)CCCCCCCCCCNC(=O)Cn3cc(CCCCCN)nn3)CC2)nc(N2CCN(C(=O)CCCCCCCCCCNC(=O)[C@H](CO)n3cc(CCCCCN)nn3)CC2)n1 | u | x | -17% | u | 3% | -58*
CCc1nnc(NS(=O)(=O)c2ccc(NC(=S)NC(=O)/C=C/c3ccc(C(C)C)cc3)cc2)s1 | u | 45µM* | 45µM* | 25µM* | -14% | x
COc1ccc(S(=O)(=O)Nc2cccc(-c3ccc(N4CCCCC4)nn3)c2)cc1F | -1% | -18% | -13% | -4% | -1%[60.1 µM] | x
CCOC1=C/C(=C/c2c(N)n3nc(CC(=O)N4CCCC4)sc3nc2=O)C=CC1=O | -4% | -28% | u | u | -41% | -55*
COc1cccc(/C=N/Nc2ncnc3c2[nH]c2ccc(C)cc23)c1OC | -21% | u | u | 13µM* | u | -18
SMILES | FEN1 inh | Pol beta inh | POLH inh | POLI inh | POLK inh | PI5P4Ka inh
Cc1ccc(CS(=O)Cc2ccc(C(=O)N3CCN(C4CCCCC4)CC3)o2)cc1 (centres undefined) | -6% | 3% | -5% | 25% | 11% | 0
CCCCCCCCCCCCCCCC[n+]1ccc(CC(O)c2c(C)[nH]c3ccccc23)c2ccccc21 (centres undefined) | 50µM* | x | x | 118% | 64% | x
O=c1cc(CN2CCN(Cc3ccccc3)CC2)c2ccc(O)c(O)c2o1 | 0% | 2.5µM* | 10µM* | u | u | 28
Cc1cc(C)cc(NC(=O)c2ccc(Cn3nc(C)c(Cl)c3C)o2)c1 | -24% | -20% | -15% | 6% | -5% | -2
O=Cc1ccc(C(=O)OCC(=O)NCc2ccco2)cc1 | 3% | x | u | 23% | -10% | -53*
O=[N+]([O-])c1ccc(-c2nc(NCc3ccccc3)c3ccccc3n2)cc1 | -2% | 1% | 79µM* | 46% | -16% | 1
C#Cc1ccc([C@@H]2C=C(C(=O)NCc3ccccc3)O[C@H](OCc3ccc(CO)cc3)C2)cc1 | -24% | 12% | -26% | 5% | -6% | -29
O=C(CN1C(=O)N/C(=C\c2ccccc2OCc2ccc(C(=O)O)cc2)C1=O)Nc1ccc(F)cc1 | -28% | 79µM* | -13% | u | u | -13
COC(=O)c1ccc(CCc2cc(O)c(Br)cc2O)cc1 | 8% | x | -22% | -12% | -12% | -52*
Cc1cc(C(=O)N2CCN(c3cc(Cl)ccc3C)CC2)c2c(C)nn(-c3ccccc3)c2n1 | -11% | -1% | -26% | 3% | 3% | x
O=C1/C(=C/c2ccc(O)c(O)c2)Oc2ccccc21 | x | x | x | x | 13µM* | x
O=C(NCCO)c1cc([N+](=O)[O-])cc2c1C=Cc1ccccc1O2 | 0% | 0% | -6% | 127% | -2% | -4
COCCCn1c(=NC(=O)c2ccccc2)c(C#N)cc2c(=O)n3cccc(C)c3nc21 | -2% | 7% | -13% | 183% | -4% | -7
O=C(O[C@@H]1OC2COC(=O)c3cc(O)c(O)c(O)c3-c3c(cc(O)c(O)c3O)C(=O)O[C@@H]([C@H]1O)[C@@H]2O)c1cc(O)c(O)c(O)c1 | 0.71µM* | 0.16µM* | -99% | u | -99% | -102*
COC(=O)c1cc2sc(C)cc2n1Cc1cccc(OC)c1 | -18% | 0% | x | 7% | 0% | x
Cc1cc(OCC(=O)Nc2ccc(CN3CCOCC3)cc2)c2c(C)cc(=O)oc2c1 | 25% | 23% | 4% | 50µM* | -39% | -3
O=C(CSCCO)Nc1cccc(C(F)(F)F)c1 | -6% | -23% | -18% | -12%[58.9 µM] | -2% | x
Nc1nnc(SCC(=O)N2CCCCC2)s1 | -1% | 36% | -3% | -1% | -12% | 1
Cc1nc(CC(=O)NNS(=O)(=O)c2ccc3ccccc3c2)cs1 | 4% | -2% | -28% | 2% | 0% | -23
CCOC(=O)C1CCCN(C(=O)c2ccc(NC(=O)c3nsc4ccccc34)cc2)C1 (centres undefined) | -16% | 3% | -21% | 8% | -7%[60.1 µM] | x

Screening results (PubChem BioAssay)
